Screens (PubChem BioAssay)
A selection: hits, their analogues and other compounds. The true share with any hit is near 7.6%.
Cav32 inh: Cav3.2 calcium influx blockers – cell-based, Fluo-4 calcium fluorescence, FDSS, MLSMR library, primary screen; Voltage-dependent T-type calcium channel subunit alpha-1H (Homo sapiens), O95180; Cav3.2-expressing cells; hits give low values; B-score at 10 µM; 4% of 100,000 active; AID 449739, 2010;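 active means single-dose well whose peak fluorescence ratio is a statistical outlier from its plate by either plate-standardised score or position-corrected B-score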
M1 antag: antagonists of rat M1 muscarinic receptor | B-score at 10 µM | CHO-M1 cells, Fluo-4 calcium, ACh EC80 antagonist mode; hits give low values | Muscarinic acetylcholine receptor M1 (Rattus norvegicus), P08482 | AID 628, 2007 | 3.4% of 64,000 active;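 active means calcium fluorescence response, raw or row-and-column corrected B-score, differing from the plate sample mean either way at a set confidence level, mostly lower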
PLAP activator: PLAP enzyme activators, biochemical, luminescence, HTS; Alkaline phosphatase, placental type (Homo sapiens), P05187; purified PLAP enzyme, luminescent substrate read-out; hits give high values; activation fold at 20 µM; 1.2% of 96,000 active; in the data active means activation fold above about 2
M1 ag: M1 muscarinic receptor agonists, primary screen, CHO-M1 cells, Fluo-4 calcium, agonist mode | Muscarinic acetylcholine receptor M1 | Fluo-4 calcium fluorescence; hits give high values | B-score at 10 µM | 3% of 64,000 active;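 active means fluorescence rise, raw or as B-score row- and column-corrected plate score, outside the 99.7% band of its plate's samples, either direction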
Starred values were filed as active, the others as inactive; . = no result given.

SMILES | Cav32 inh | M1 antag | PLAP activator | M1 ag
CCc1ccc2[nH]c(=O)c(CN(Cc3ccc4c(c3)OCO4)C(=O)c3ccco3)cc2c1 | -3.3* | -0.22 | 1 | 1.2
CCOC(=O)c1c(NC(=O)OC)sc(C(=O)N(CC)CC)c1C | 0.78 | 0.43 | 1.6 | 0.079
COc1cc(NC(=O)C2COc3ccccc3O2)c(OC)cc1Cl (centres undefined) | -4.5* | 0.78 | 1.3 | -1
Oc1c(Br)cc(Br)cc1/C=N/c1nc2c(s1)CCCC2 | -5.3* | . | . | .
CCC(C)(C)n1nnnc1CN(Cc1cccs1)Cc1cc2cc(OC)ccc2[nH]c1=O | -0.8 | -1 | 1.4 | 3.7*
Cc1ccc(OCC(=O)NN=C2c3ccccc3-c3ccccc32)cc1 | -0.04 | . | 1.1 | .
COc1cc(/C=N/n2cnnc2)ccc1OCc1ccc(C)cc1 | 0.026 | . | 1.8 | .
Cc1cc(NC(=O)CSc2n[nH]c(CC(C)C)n2)no1 | -1 | 0.039 | 1.9 | 0.032
CCOC(=O)Cn1c(=N)n(Cc2ccccc2)c2ccccc21 | -0.71 | -0.35 | 0.9 | 0.41
O=C(N/N=C/c1cc2ccccc2nc1Cl)/C(=C/c1cccs1)NC(=O)c1ccccc1 | -5.9* | . | 1.5 | .
CCc1nc(C)cn1S(=O)(=O)c1ccc(Cl)c(Cl)c1Cl | -3.6* | -1.2 | 1.5 | 2.3
CCCOC(=O)C1=C(C)NC2=C(C(=O)C(C(=O)OC)C(C)C2)C1c1ccc(N(CC)CC)cc1 (centres undefined) | -7.3* | 1 | . | 2.2
CC(=O)c1ccc2c3c(cccc13)C(=O)N(c1c(C)nn(C)c1C)C2=O | 0.025 | 1 | 0.9 | -1.2
Cc1ccc(C)c(N2CCN(C(=O)CCCn3c(=S)[nH]c4cc5c(cc4c3=O)OCO5)CC2)c1 | -8.6* | 0.1 | 1.7 | 0.74
Cc1nn(Cc2ccc(Cl)cc2)c(C)c1NC(=O)c1cc(-c2ccco2)on1 | . | -1.4 | 1.1 | -0.78
CCCSc1nc(N2CCOCC2)c2c(c1C#N)CCCC2 | -6.6* | 0.083 | 1.1 | -0.91
O=C(CN(Cc1ccco1)C(=O)c1cccc(Cl)c1)Nc1c(Cl)cc(Cl)cc1Cl | -4.5* | . | 1.3 | .
COc1ccc(OC)c(NC(=O)CSc2nc3ccccc3c(=O)n2CCNC(C)=O)c1 | 3.6* | 0.24 | . | 0.83
Cc1c(C(=O)NC(C)CN2CCCCC2)oc2ccccc12 (centres undefined) | 0.56 | -0.55 | 1.3 | -0.052
C=CCOC(=O)CCCC(=O)NC1CCCCC1 | 0.56 | -0.18 | 1.1 | 0.11
Cc1nc2c(C(=O)N3CCCC3)cnn2c(C)c1Cc1c(F)cccc1Cl | 0.69 | . | 1 | .
Cc1ccc(Cl)cc1N1CCN(C(=O)CN(C2CCCCC2)S(C)(=O)=O)CC1 | -4.9* | . | . | .
O=C(NC1CCCCC1)c1cccc(Cn2cc(Cl)cn2)c1 | 0.96 | . | 0.9 | .
COc1ccc(NC2c3ccccc3C(=O)N2Cc2ccco2)cc1OC (centres undefined) | 0.34 | 0.92 | 0.9 | 0.45
Cc1nc2cc(-c3ccccc3)nn2c(C)c1CCC(=O)N1CCN(c2ccccc2)CC1 | -6* | . | 1.6 | .
SMILES | Cav32 inh | M1 antag | PLAP activator | M1 ag
O=C(NC1CC1)c1cccc(Nc2ccc(-c3ccc4c(c3)OCCO4)nn2)c1 | -0.67 | -2.7 | 0.8 | 3.8*
CCOC(=O)[C@@H]1[C@H]2COc3ccccc3[C@@H]2N2C(=O)N(c3ccc(C(F)(F)F)cc3)C(=O)[C@]12C | -2.4 | . | . | .
Cc1nn(Cc2ccccc2Cl)c2sc(C(=O)NCc3ccc4c(c3)OCO4)cc12 | -3.5* | . | 1.5 | .
COC(=O)c1nn(-c2ccccc2)ccc1=O | 0.035 | . | 1 | .
COc1ccc(C2SCC(C(=O)NCc3ccc(F)cc3)N2C(C)=O)cc1 (centres undefined) | 1.2 | . | 1.1 | .
O=C(Nc1ccc(NC(=O)c2ccc(S(=O)(=O)c3ccccc3)cc2)cc1)c1ccccc1 | . | . | 1 | .
Cc1ccc(Cl)cc1N1CCN(C(=O)CCS(=O)(=O)c2cccc3nonc23)CC1 | . | -0.18 | . | -0.87
Cc1cccc(OCCCCc2c(C)n[nH]c2C)c1 | -5.8* | -1.3 | 1.6 | 2.4
C1CCC(c2nn3c(-c4n[nH]c5c4CCC5)nnc3s2)CC1 | 0.72 | 0.043 | 2.3* | -0.16
C=CCNc1nc(-c2ccccc2)c(C(=O)OCC)cc1C#N | -4.4* | . | 1.1 | .
O=C(CC(NS(=O)(=O)c1ccc(Cl)cc1)c1ccco1)N1CCc2ccccc21 (centres undefined) | -4.3* | . | 0.9 | .
COCCN(C(=O)CN1CCc2ccccc2C1)c1c(N)n(Cc2ccccc2)c(=O)[nH]c1=O | 0.037 | 0.23 | 1.3 | 0.082
CN(C)c1ccc(NC(=O)CN2CCN(S(=O)(=O)c3cc(Cl)ccc3Cl)CC2)cc1 | -4.1* | -0.8 | 1 | -0.52
Cc1scc(C(=O)NNC(=S)NCC2CCCO2)c1C (centres undefined) | 0.55 | . | 2.2* | .
COc1ccc(S(=O)(=O)N2CCN(CC(=O)Nc3cc(OC)cc(OC)c3)CC2)cc1 | . | 0.07 | 1.1 | -0.82
Cc1ccc(COn2c(-c3ccc(Cl)cc3Cl)nc3ncccc32)cc1 | -5.4* | . | 1.4 | .
Cc1cc(N2CCOCC2)n2nc(C)c(-c3ccccc3)c2n1 | 3.8* | -0.42 | 1 | -0.3
COc1ccc(Cc2nc(C(=O)Nc3ccccc3)cs2)cc1 | -3.8* | . | 0.9 | .
COC(=O)c1ccc(C)c(NS(=O)(=O)c2ccc(OC)cc2)c1 | -2.2 | . | 1.2 | .
CCCn1nc([N+](=O)[O-])c(C(C#N)c2nc3ccccc3s2)c(Cl)c1=O (centres undefined) | -4.4* | . | 1.2 | .
O=C(CSc1nc(-c2ccccc2)c(-c2ccccc2)[nH]1)N1CCN(S(=O)(=O)c2ccccc2)CC1 | -6* | . | 1.9 | .
O=C(CN1CCN(c2ccccn2)CC1)N(c1ccccc1)c1ccc2ccccc2c1 | -6.3* | -0.077 | 1.6 | -1.1
Nc1ncnc2c1ncn2[C@@H]1O[C@H](CO)[C@@H](O)[C@H]1O | 0.61 | -0.35 | . | 13*
O=C(Nc1ccc(Cl)c(C(F)(F)F)c1)c1ccco1 | -5.8* | -0.46 | 0.9 | -0.016
CC1(c2nnc(-c3cccc(Cl)c3)o2)CC(c2cccc(Cl)c2)=NO1 (centres undefined) | 0.59 | . | . | .
SMILES | Cav32 inh | M1 antag | PLAP activator | M1 ag
Cc1ccccc1C(=O)NNC(=S)NC(=O)c1ccc(Cl)cc1Cl | -4* | . | 1.1 | .
CC1(C)Nc2ccccc2N(CCC(=O)N2CCOCC2)C1=O | -0.3 | 0.28 | 1.2 | -0.79
Cc1ccc(C(=O)NNC(=S)NC(=O)c2ccc(Cl)cc2)cc1 | -4.2* | . | 1.1 | .
COc1ccccc1OCCCCCc1c(C)n[nH]c1C | -1.1 | -1.3 | 1.4 | 3
Nc1c(C(=O)c2ccccc2)sc(Nc2ccccc2)c1S(=O)(=O)c1ccccc1 | -3.8* | . | . | .
CNc1nc(NCCOC23CC4CC(CC(C4)C2)C3)nc(OCC(F)(F)F)n1 | -5.4* | . | 1 | .
Cc1cccc(NC(=O)Nc2cccc(C#N)c2)n1 | -4.2* | 0.0088 | 0.9 | -0.11
